Reference: the supplement of paper PMC8866396
± gives the standard deviation of the averaged measurements.

Legend:
IL-6-GFP PC-9GR = experiment: cell viability (CCK-8 OD) relative to DMSO control (fraction of control); higher = more viable cells; settings: compound concentration: 10 uM; treatment time: 48 h
In short: (§1)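 Compounds from a purchased library of 510 were each tested at a final 10 μM for 48 h on PC-9 and PC-9GR lung cancer cells plated at 3000 cells/well in 96-well plates. These cells overexpressed IL-6-GFP from a lentiviral construct. Viability came from CCK-8 absorbance, given as the optical density of each well over that of the vehicle control well, across independent replicates numbering two.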

IL-6-GFP PC-9 = experiment: as above; settings: compound concentration: 10 uM; treatment time: 48 h
In short: as §1

| Structure (SMILES) | cell viability (IL-6-GFP PC-9GR) | cell viability (IL-6-GFP PC-9) |
| --- | --- | --- |
| O=C(/C=C/C=C/c1ccc2c(c1)OCO2)N1CCCCC1 [Piperine] | 1.33 ± 0.093 | 1.47 ± 0.33 |
| CC1(C)OC2CC3C4CC(F)C5=CC(=O)C=CC5(C)C4(F)C(O)CC3(C)C2(C(=O)CO)O1 (stereo not drawn) [Fluocinolone Acetonide] | 1.26 ± 0.091 | 1 ± 0.015 |
| CO/N=C(\C(=O)NC1C(=O)N2C(C(=O)OCOC(=O)C(C)(C)C)=C(C)CSC12)c1csc(N)n1.Cl (stereo not drawn) [Cefetamet pivoxil hydrochloride] | 1.25 ± 0.28 | 1.14 ± 0.056 |
| COc1cc(C2c3cc4c(cc3C(OC3OC5COC(c6cccs6)OC5C(O)C3O)C3COC(=O)C23)OCO4)cc(OC)c1O (stereo not drawn) [Teniposide] | 0.0642 ± 0.047 | 0.121 ± 0.035 |
| CCCC(=O)OC1(C(=O)CO)CCC2C3CCC4=CC(=O)CCC4(C)C3C(O)CC21C (stereo not drawn) [Hydrocortisone butyrate] | 0.857 ± 0.11 | 1.08 ± 0.073 |
| Cc1ccc(S(=O)(=O)O)cc1.NC(=O)c1cccc2cn(-c3ccc(C4CCCNC4)cc3)nc12 (stereo not drawn) [Niraparib (MK-4827) tosylate] | 0.764 ± 0.096 | 0.916 ± 0.22 |
| C=CC(=O)Nc1cc(Nc2nccc(-c3cn(C)c4ccccc34)n2)c(OC)cc1N(C)CCN(C)C.CS(=O)(=O)O [Osimertinib mesylate] | 0.206 ± 0.046 | 0.298 ± 0.12 |
| CCCCC(=O)OC1(C(=O)CO)C(C)CC2C3CCC4=CC(=O)C=CC4(C)C3(F)C(O)CC21C (stereo not drawn) [Betamethasone Valerate] | 1.11 ± 0.14 | 0.804 ± 0.026 |
| O=c1ccc2ccc(O)c(O)c2o1 [Daphnetin] | 1.303 ± 0.0056 | 1.17 ± 0.18 |
